CHX counter = counter-screen hit for Shiga toxin inhibitors, cycloheximide. cell reporter, cycloheximide protein synthesis inhibition counterscreen. 12% of 300,000 active. max response, %; in the data active means max response mostly above about 13%, no sharp cut-off; inactive means mostly below about 14%; further: read at 38.3 µM for the half of the compounds with a filed dose; 0% is about no effect
Pf growth 96h = inhibits malaria parasite growth, 96 h. P. falciparum luciferase reporter growth, 96 h. Potency, µM (series often up to 28.7 µM), without a hit: at the highest dose activity change, negative = inhibition, most hits filed as inhibitors. AID 504834. 6.9% of 320,000 active; further: potency means the concentration at half of the fitted maximal effect; on the % scale 0 is the no-effect control and ±100 the full control effect
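Two-generation exposure (96 h) targets delayed-death phenotype. Reporter parasites carrying integrated firefly luciferase, in red cells at 2% hematocrit and 0.05% parasitemia final, kept at 37 C, 5% CO2; luminescence loss indicates inhibition.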
Pf growth 48h = P. falciparum growth inhibition at 48 hours (one generation); P. falciparum luciferase growth in erythrocytes, 48 h; Potency, µM (titrated, usually from 28.7 µM), for the others: at the top dose activity change, negative = inhibition, usual class: inhibitors; 5.9% of 310,000 active; further: potency means the concentration at half of the fitted maximal effect; on the % scale 0 is the no-effect control and ±100 the full control effect
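Luminescence readout; reporter = integrated firefly luciferase in P. falciparum. RBC culture at 2% hematocrit, 0.1% parasitemia final, 37 C/5% CO2; decreased signal taken as growth inhibition.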
Shiga toxin inh = blocks Shiga toxin action in Vero cells | Vero cells, Shiga toxin protein synthesis inhibition reporter | inhibition, % at 38.7 µM | 9.2% of 290,000 active; in the data active means inhibition mostly above about 28%, no sharp cut-off; inactive means mostly below about 43%; further: 0% is about no effect
HCMV antiviral = blocks human cytomegalovirus replication | AID 1259415 | 4.5% of 410,000 active | activity change, negative = inhibition, % at 57.5 µM | HFF cells, HCMV-luciferase reporter, 72 h; active compounds read low; in the data active means activity change below about -60%; inconclusive means no clear call, values can overlap the other calls; inactive means above about -39%; further: on the % scale 0 is the no-effect control and ±100 the full control effect
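Two compound doses tested in HFFs infected with HCMV-luciferase, MOI 1 PFU/cell, 72 h at 37C. Lysate luminescence read with OneGlo; data normalized against buffer-only and 10uM Salinomycin inhibitor controls.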
An asterisk follows results filed as active; ? = inconclusive; nt = no result given. A selection: hits, their analogues and other compounds. The true share with any hit is near 20%. Unless noted, the call rests on the fitted dose curve; in most records, active means well fitted inhibition curve with a large enough effect; inconclusive means small, poorly fitted or top-dose-only effect, or another doubt; inactive means no such curve, though single readings can be large or run the other way.

SMILES	CHX counter	Pf growth 96h	Pf growth 48h	Shiga toxin inh	HCMV antiviral
O=C(CCOc1ccccc1)Nc1ccc(Cl)c(S(=O)(=O)N2CCOCC2)c1	nt	?	?	nt	-2
C=CC[C@@H](CC(=O)NCCO)C(=O)NCCOC(=O)[C@@H](CC=C)Cc1ccc(F)cc1	nt	nt	nt	nt	-8
CCOC(=O)c1noc2nc(C)n(Cc3cccc(C#N)c3)c(=O)c12	nt	nt	nt	nt	-12
COc1cc(/C=C2\C(=N)N3N=C(N4CCOCC4)SC3=NC2=O)ccc1OC(=O)c1ccccc1	4	?	-3%	5	9
CC(C)NC(=O)C1(C)CSCC(=O)N1Cc1cccc(C(F)(F)F)c1 (stereo not given)	nt	nt	nt	nt	1
CCc1ccc(C(=O)c2cn(CC(=O)Nc3ccc(F)cc3)c3ccc(F)cc3c2=O)cc1	nt	nt	nt	nt	-2
CCOc1ccccc1C(=O)Nc1cc(Cl)ccc1O	-1	nt	3.3µM*	-5	34
CCC(=O)c1c(NCCc2ccccc2)cc(C)oc1=O	-1	?	-7%	-7	-98*
CC(=O)N1c2ccc(S(=O)(=O)NCCC(=O)NCCc3ccc(Cl)cc3)cc2CC1C (stereo not given)	-3	-18%	-6%	-7	-61*
COc1ccc2cc(/C(C)=N/NC(=O)C3CC3)ccc2c1	26*	-28%	43%	48*	110
CCOc1ccc(-c2c(C)n(-c3ccc(OCC)cc3)c3[n+]2CCCCC3)cc1	5	?	0.41µM*	-10	-95*
O=C(NCCCCc1ccccc1)c1ccccc1Br	nt	nt	nt	nt	49
Fc1cnc(N/N=C/c2ccc(-c3ccc(Br)cc3)o2)nc1N1CCOCC1	34*	5.9µM*	?	58*	5
CCC(=O)Nc1sc2c(c1C(=O)Nc1ccc(Br)cc1)CCCCC2	nt	nt	nt	nt	23
O=C(CSc1nnc(Cc2ccccc2)o1)c1ccc(F)cc1	8.0*	22%	24%	19	?
Cc1ccc(S(=O)(=O)N2CCN(C(=O)c3ccccc3OCc3c(C)noc3C)CC2)cc1	nt	?	-29%	nt	0
CCOC(=O)C1=NN(C(=O)c2ccc(C)cc2)C(O)(c2ccc(Cl)cc2)C1 (stereo not given)	31	nt	-1%	32	-6
CC(=O)Nc1ccc(S(=O)(=O)N(C)CC(=O)OCC(=O)N(C)c2ccccc2)cc1	-1	37%	5%	-4	97
COc1ccc2oc(=O)c(C(=O)Nc3cccc(C)c3)cc2c1	43*	0%	41%	49*	1
O=C(N/N=C/c1cccc(Cl)c1)C1CCCC1	35*	?	26%	54*	33
NC(=O)C(=O)N/N=C1\CCc2ccccc21	37*	0%	131%	62*	-3
COc1ccc(C)cc1NC(=O)C(=O)NNC(=O)c1ccco1	-1	1.9µM*	-3%	12	51
COc1ccc(Cl)cc1NC(=O)c1cnc2sc(N3CCOCC3)nn2c1=O	nt	nt	nt	nt	32
Cn1c(=O)n(CCCc2ccccc2)c(=O)c2c1nc1n2CCN1c1ccccc1	nt	nt	nt	nt	2
Cc1cccc2cc(C#N)c(SCC(=O)N3CC(=O)Nc4ccccc43)nc12	4	21%	?	-17	-96*
SMILES	CHX counter	Pf growth 96h	Pf growth 48h	Shiga toxin inh	HCMV antiviral
O=C(NC(=S)NCC1CCCO1)c1ccccc1F (stereo not given)	26*	?	59%	43	-15
CCOc1ccc(-c2csc(NC(=O)CSC3=NC(=O)CN3C(C)=O)n2)c2ccccc12	-6	10µM*	?	-10	-28
COc1cc(/C=C/C(=O)c2ccc(O)cc2O)ccc1O	32*	nt	nt	68*	nt
CCN1C(=O)[C@@H]2[C@@H](c3ccc(-c4ccc(Cl)c(Cl)c4)c(OC)c3)N3CCC[C@@]3(C(=O)OC)[C@@H]2C1=O	nt	0.83µM*	5.2µM*	nt	100
CC(CCc1ccccc1)NC(=O)COC(=O)c1ccc(S(C)(=O)=O)c([N+](=O)[O-])c1 (stereo not given)	19	-15%	-1%	24	-99*
CCOc1ccc(Br)cc1S(=O)(=O)NC1CCCC1	nt	8.3µM*	?	nt	-21
O=C1C=C(Nc2ccccc2C(=O)O)c2ccccc2C1=O	11	0%	-2%	26	0
O=C1C(Nc2ccccc2)=CC(=O)c2ncccc21	-7	nt	nt	-12	nt
O=C(Nc1ccc(S(=O)(=O)N2CCCC2)cc1)C1CC(=O)N(CCc2ccc(F)cc2)C1 (stereo not given)	nt	?	?	nt	-5
CC#C[C@]1(O)CC[C@H]2[C@@H]3CCC4=CC(=O)CCC4=C3[C@@H](c3ccc(N(C)C)cc3)C[C@@]21C	-5	6.7µM*	13µM*	-17	114
Cc1c(Cl)cccc1-n1ncc(C(=O)N2CCc3ccccc3C2)c1C1CCN(C(=O)OC(C)(C)C)CC1	nt	nt	nt	nt	14
